The list is not random: actives were taken first. Their share in the collection is about 2.8%.
Pol kappa inh-1 – inhibitors of human DNA polymerase kappa. purified Pol kappa, fluorescent DNA synthesis assay, 10 min. 400,000 compounds, 0.53% hits. AID 588579. Q9UBT6. Potency, µM (highest dose often 107 µM), inactives show top-dose activity, negative = inhibition, usual class: inhibitors; also: potency is read from the fitted curve at half-maximal effect; % is scaled to controls: 0 for no effect and ±100 for the full control effect
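Kinetic fluorescence readout at 0 and 10 min followed reaction start with substrate at 50 nM final. Beforehand, enzyme (10 nM Pol kappa) stood 15 min with compound at room temperature; buffer-only wells were negative controls.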
Pol iota inh – inhibitors of human DNA polymerase iota; 390,000 compounds, 1% hits; Potency, µM (highest dose often 115 µM), for the others: top-dose activity, negative = inhibition, actives largely listed as inhibitors; Pol iota fluorescent replication assay, 10 min; AID 588590; also: potency is read from the fitted curve at half-maximal effect
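Fluorescent replication assay read twice, at 0 min and 10 min after adding 50 nM (final) substrate. Enzyme (10 nM) and compounds were first incubated 15 min at room temperature; enzyme-free buffer wells were negative controls.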
Pol beta inh – inhibitors of human DNA polymerase beta. Pol beta primer extension/strand displacement, fluorescence kinetic. Potency, µM (highest dose often 114 µM), for the others: top-dose activity change, negative = inhibition, most hits filed as inhibitors. 340,000 compounds, 1.3% hits. AID 485314; also: potency is read from the fitted curve at half-maximal effect; % is scaled to controls: 0 for no effect and ±100 for the full control effect
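Pol beta (10 nM) was preincubated with compound for 15 min at room temperature. The reaction was then started with 50 nM substrate and read immediately and after a further 10 min at room temperature.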
Pol eta inh-1 – DNA polymerase eta (human) inhibition; Q9Y253; recombinant Pol eta, fluorescent DNA replication assay; Potency, µM (highest dose often 114 µM), for inactives: at the top dose activity change, negative = inhibition, most hits filed as inhibitors; 390,000 compounds, 1.2% hits; AID 588591; also: potency is read from the fitted curve at half-maximal effect; % is scaled to controls: 0 for no effect and ±100 for the full control effect
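Fluorescent replication assay: 50 nM final substrate added after a 15 min room-temperature compound preincubation with 10 nM enzyme. Signal taken at 0 min and again at 10 min.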
PI5P4K alpha inh – PI5P4K alpha (human) kinase inhibition. PI5P4Kalpha enzyme, ADP-Glo luminescence, 60 min; hits give low values. max response, %. 330,000 compounds, 1.2% hits; active = max response of -50% or lower; inconclusive = between -30% and -50%; inactive = -30% or higher; also: value at the top dose of about 77 µM; % is scaled to controls: 0 for no effect and ±100 for the full control effect
Target sequence (P48426 whole entry, looked up): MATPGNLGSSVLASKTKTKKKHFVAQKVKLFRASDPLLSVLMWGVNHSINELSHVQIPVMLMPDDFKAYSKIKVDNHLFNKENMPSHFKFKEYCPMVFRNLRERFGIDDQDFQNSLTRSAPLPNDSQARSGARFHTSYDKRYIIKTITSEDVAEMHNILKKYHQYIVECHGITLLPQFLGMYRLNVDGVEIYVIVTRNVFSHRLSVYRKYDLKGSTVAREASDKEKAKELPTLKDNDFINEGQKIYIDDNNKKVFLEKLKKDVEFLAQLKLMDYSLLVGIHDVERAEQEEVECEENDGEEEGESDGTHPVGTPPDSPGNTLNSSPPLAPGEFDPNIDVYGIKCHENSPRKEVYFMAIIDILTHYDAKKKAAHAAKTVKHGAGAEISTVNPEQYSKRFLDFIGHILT
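Reactions run in 0.038 M HEPES pH 7.4, 0.28 mM EGTA, 0.1% CHAPS and 5% DMSO, with PI5P4Kalpha, substrate, compound and 5 microM ATP final, one hour at room temperature. Readout is ADP-Glo luminescence.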
WRN inhibitor – inhibitors of human WRN helicase. Q14191. AID 651768. WRN helicase unwinding, fluorescent forked duplex, kinetic. Potency, µM (top dose mostly 114 µM), inactives show at the top dose activity change, negative = inhibition, usual class: inhibitors. 360,000 compounds, 0.46% hits; also: potency is read from the fitted curve at half-maximal effect; % is scaled to controls: 0 for no effect and ±100 for the full control effect; nearly all actives have a fitted effect of over 55% in size
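WRN at 20 nM final preincubated with compound 15 min at room temperature; reaction started with 100 nM fluorophore/quencher forked duplex oligonucleotide and 2 mM ATP final. Unwinding followed kinetically by red fluorescence (ex 525, em 598 nm).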
PGK validate – blocks T. brucei phosphoglycerate kinase; shares compounds with Pol kappa inh-1; TbPGK coupled GAPDH assay, Kinase-Glo luminescence; Potency, µM (titrated, usually from 57.5 µM), for inactives: top-dose activity change, negative = inhibition, hits mostly inhibitors; 500 compounds, 79% hits; AID 686980; also: potency is read from the fitted curve at half-maximal effect; % is scaled to controls: 0 for no effect and ±100 for the full control effect; nearly all actives have a fitted effect of over 65% in size
POLI cherry-pick – Human Pol iota inhibitor confirmatory assay. 1,500 compounds, 77% hits. shares compounds with Pol kappa inh-1. Potency, µM, most hits filed as inhibitors. Pol iota primer extension, TAMRA/BHQ fluorescence; also: potency is read from the fitted curve at half-maximal effect
Pol kappa inh-2 – Pol kappa (human) inhibition, cherry-pick confirmation; Potency, µM, usual class: inhibitors; AID 720501; purified Pol-kappa, fluorescent strand-displacement substrate; 920 compounds, 76% hits; shares compounds with Pol eta inh-1; also: potency is read from the fitted curve at half-maximal effect
Pol eta inh-2 – confirmation of human DNA polymerase eta inhibitors; shares compounds with Pol eta inh-1; 2,600 compounds, 64% hits; Pol eta primer extension, TAMRA/BHQ fluorescence, 10 min; Potency, µM, usual class: inhibitors; also: potency is read from the fitted curve at half-maximal effect
* = called active by the depositor; [ ] = another dose, or the depositor's remark. Unless noted, calls follow the shape of the dose curve; as a rule, active = well fitted curve in the direction sought with a large enough effect; inconclusive = small, poorly fitted or top-dose-only effect, or another doubt; inactive = no such curve, though single readings can be large; an effect the other way counts as inactive or inconclusive.

Screening CCOc1ccc(CCNC(=O)c2cccc(NC3=NC4CS(=O)(=O)CC4S3)c2)cc1 (stereo not drawn) returned Pol kappa inh-1 -6%, Pol iota inh -6%, Pol beta inh 44%, Pol eta inh-1 -5%, PI5P4K alpha inh 4 and WRN inhibitor 0%.
Cc1ccc(C=C2C(=O)c3ccccc3C2=O)o1 was read as Pol kappa inh-1 inconclusive, Pol iota inh 22µM*, Pol beta inh 14µM*, Pol eta inh-1 13µM*, PI5P4K alpha inh inconclusive, WRN inhibitor inconclusive, POLI cherry-pick 47*, Pol kappa inh-2 42* and Pol eta inh-2 48*.
Screening CCOC(=O)c1[nH]c2ccccc2c1NC(=O)c1ccccc1OCC returned Pol kappa inh-1 4%, Pol iota inh -2%, Pol beta inh -11% and Pol eta inh-1 -11%.
Cc1cc(C(=O)O)ccc1-c1ccc(/C=C2\NC(=O)N(Cc3ccc(F)cc3)C2=O)o1 was read as Pol kappa inh-1 28µM*, Pol iota inh inconclusive, Pol beta inh inconclusive, Pol eta inh-1 7.1µM*, PI5P4K alpha inh -24, WRN inhibitor inconclusive, POLI cherry-pick 17* and Pol eta inh-2 17*.
Screening CC1CCCC(C)N1C(=O)COC(=O)/C=C/c1ccco1 (stereo not drawn) returned Pol kappa inh-1 -5%, Pol iota inh inconclusive, Pol eta inh-1 inconclusive, PI5P4K alpha inh 0 and WRN inhibitor -11%.
O=C(CNCc1ccc(F)cc1)Nc1ccc(C(=O)N2CCCCC2)cc1 was read as Pol kappa inh-1 -5%, Pol iota inh 51%, Pol beta inh 3%, Pol eta inh-1 -5%, PI5P4K alpha inh 4 and WRN inhibitor -31%.
`Cc1cc(C)n(CCc2nc(-c3ccco3)cs2)n1` gave Pol kappa inh-1 71µM*, Pol iota inh 14µM*, Pol beta inh 32µM*, Pol eta inh-1 79µM*, WRN inhibitor inconclusive, POLI cherry-pick 75* and Pol eta inh-2 85*.
For Cc1ccc(NC(=O)C(C)Sc2nc(-c3ccccc3)c(C#N)c(=O)[nH]2)c(C)c1 (stereo not drawn) the results were Pol kappa inh-1 -9%, Pol iota inh -11%, Pol beta inh inconclusive and Pol eta inh-1 10%.
For Cc1cc(C)c(C(=O)Cn2cnc3cc([N+](=O)[O-])ccc3c2=O)cc1C the results were Pol kappa inh-1 -12%, Pol iota inh 149%, Pol beta inh inconclusive, Pol eta inh-1 -4%, PI5P4K alpha inh -7 and WRN inhibitor -10%.
`O=C(CCc1n[nH]c(=O)[nH]c1=O)N/N=C/c1ccco1` gave Pol kappa inh-1 inconclusive, Pol iota inh 25µM*, Pol beta inh 10µM*, Pol eta inh-1 inconclusive, PI5P4K alpha inh inconclusive, WRN inhibitor -3%[11.6 µM], PGK validate 21µM*, POLI cherry-pick inconclusive and Pol eta inh-2 76*.
O=S(=O)(Nc1ncccn1)c1cc(Cl)ccc1Cl was read as Pol kappa inh-1 -6%, Pol iota inh 111%, Pol beta inh 34%, Pol eta inh-1 -6%, PI5P4K alpha inh 1 and WRN inhibitor 2%.
For CCCCN(C)C1=CC2=CC(=C(C#N)C#N)CCC2CC1 (stereo not drawn) the results were Pol kappa inh-1 -27%, Pol iota inh inconclusive, Pol beta inh -2%, Pol eta inh-1 inconclusive, PI5P4K alpha inh -4, WRN inhibitor inconclusive, POLI cherry-pick 75*, Pol kappa inh-2 inconclusive and Pol eta inh-2 76*.
Screening Cc1ccsc1/C=C1\CCc2ccccc2C1=O returned Pol kappa inh-1 -3%, Pol iota inh 7%, Pol beta inh -26%, Pol eta inh-1 2%, PI5P4K alpha inh inconclusive, WRN inhibitor -4% and PGK validate 15µM*.
CC(=C\C(=O)O)/C(=C/c1ccc(C)o1)C(=O)O was read as Pol kappa inh-1 inconclusive, Pol iota inh inconclusive, Pol beta inh 20µM*, Pol eta inh-1 7.9µM*, PI5P4K alpha inh 3, WRN inhibitor -18%[11.6 µM], POLI cherry-pick 34* and Pol eta inh-2 21*.
Screening Cn1nc(-c2cccnc2)nc2c(=O)n(C)c(=O)nc1-2 returned Pol kappa inh-1 -7%, Pol iota inh -85%, POLI cherry-pick 1.7* and Pol eta inh-2 2.4*.
N#Cc1c(-c2ccco2)cc(-c2ccccc2)[nH]c1=O was read as Pol kappa inh-1 inconclusive, Pol iota inh 10µM*, Pol beta inh inconclusive, Pol eta inh-1 -17%, PI5P4K alpha inh -18, WRN inhibitor -26%[11.6 µM], POLI cherry-pick 42*, Pol kappa inh-2 12* and Pol eta inh-2 27*.
`Cc1ccc(/C=C2\C(=O)ON=C2c2ccccc2)o1` gave Pol kappa inh-1 -1%, Pol iota inh 64%, Pol beta inh 27%, Pol eta inh-1 -4%, PI5P4K alpha inh 3 and WRN inhibitor 3%.
`CCOc1ccc(NC(=O)Nc2ccc3nsnc3c2)cc1` gave Pol kappa inh-1 -10%, Pol iota inh 8%, Pol beta inh 2%, Pol eta inh-1 -1%, PI5P4K alpha inh 1 and WRN inhibitor 0%.
`Cc1ccc(NC(=O)CN2C(=O)N/C(=C/c3ccccc3OCc3cccc(C(=O)O)c3)C2=O)cc1` gave Pol kappa inh-1 inconclusive, Pol iota inh 20µM*, Pol beta inh 35µM*, Pol eta inh-1 25µM*, PI5P4K alpha inh -29, WRN inhibitor 50µM*, PGK validate 16µM*, POLI cherry-pick 42* and Pol eta inh-2 inconclusive.
Cc1cc(SCC(=O)Nc2ccc3[nH]c(=O)[nH]c3c2)nc2ccccc12 was read as Pol kappa inh-1 -4%, Pol iota inh inconclusive, Pol eta inh-1 40µM*, PI5P4K alpha inh 3, WRN inhibitor inconclusive, POLI cherry-pick 60* and Pol kappa inh-2 inconclusive.
For Cc1c(CCNC=O)cc(C)c2c3c(oc12)CCCC3 the results were Pol kappa inh-1 -14%, Pol iota inh 20%, Pol eta inh-1 -17%, PI5P4K alpha inh 11 and WRN inhibitor -2%.

Source: PubChem BioAssay (National Center for Advancing Translational Sciences (NCATS))
